This is an account of results in the supplement of paper PMC10811239.

The test system of the test is LEGO organoid PT (PTEN-/-; TP53-/-). Briefly: bioluminescence (viable cell) signal fold change after vs before treatment, normalised to DMSO (ratio); higher = more tumour cell growth / less inhibition. The following applies: 10 µM; treatment time 6 days. The method, then: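 Luc2-labelled iPSC-derived glioblastoma-like organoids (LEGOs, genotypes PT = PTEN-/-;TP53-/-, PTCC = plus CDKN2A/B-/-, PTN = plus NF1-/-) were treated with 10 uM drug for 6 days (applied every other day) at 37 C. Bioluminescence imaging was done before treatment and 2 days after the last dose. BLI signals were normalised to the DMSO control on the same day and then to the pre-treatment signal (N=3).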
On to `CCc1nc(N)nc(N)c1-c1ccc(Cl)cc1` [Pyrimethamine], for which the bioluminescence stood at 0.65.
Under `Cl.O=C1CN2Cc3c(ccc(Cl)c3Cl)NC2=N1` [Anagrelide hydrochloride] stands 1.02.
Under `CCC(CC)O[C@@H]1C=C(C(=O)O)C[C@H](N)[C@H]1NC(C)=O` [Oseltamivir acid] stands 0.803.
The same measure for `CNS(=O)(=O)Cc1ccc2[nH]cc(CCN(C)C)c2c1.O=C(O)CCC(=O)O` [Sumatriptan succinate]: 1.23.
Turning to `C=CC(=O)Nc1cc(Nc2nccc(-c3cn(C)c4ccccc34)n2)c(OC)cc1N(C)CCN(C)C` [Osimertinib], the bioluminescence stood at 0.644.
The same measure for `C#Cc1cccc(Nc2ncnc3cc(OCCOC)c(OCCOC)cc23)c1.Cl` [Erlotinib hydrochloride]: 1.53; for `Cc1oncc1C(=O)Nc1ccc(C(F)(F)F)cc1` [Leflunomide]: 2.01.
Under `CN(C/C=C/C#CC(C)(C)C)Cc1cccc2ccccc12` [Terbinafine] stands 0.601; under `CCCCN1CCCCC1C(=O)Nc1c(C)cccc1C.Cl` (stereo not drawn) [Bupivacaine hydrochloride], 1.37.
The same measure for `CN(C)CCC[C@@]1(c2ccc(F)cc2)OCc2cc(C#N)ccc21.O=C(O)C(=O)O` [Escitalopram Oxalate]: 1.52; for `NCC[C@H](O)C(=O)N[C@@H]1C[C@H](N)[C@@H](O[C@H]2O[C@H](CN)[C@@H](O)[C@H](O)[C@H]2O)[C@H](O)[C@H]1O[C@H]1O[C@H](CO)[C@@H](O)[C@H](N)[C@H]1O.O=S(=O)(O)O.O=S(=O)(O)O` [Amikacin disulfate]: 1.24; for `CN1[C@@H]2CC[C@H]1C[C@@H](OC(c1ccccc1)c1ccccc1)C2.CS(=O)(=O)O` [Benztropine mesylate]: 1.14.
For `CN(C)CCCN1c2ccccc2CCc2ccc(Cl)cc21.Cl` [Clomipramine hydrochloride], the bioluminescence came out at 0.859.
`CNCC[C@@H](Oc1ccccc1C)c1ccccc1.Cl` [Atomoxetine hydrochloride]: the bioluminescence came out at 0.833.
The same measure for `CC(C)c1nc(CN(C)C(=O)N[C@H](C(=O)N[C@@H](Cc2ccccc2)C[C@H](O)[C@H](Cc2ccccc2)NC(=O)OCc2cncs2)C(C)C)cs1` [Ritonavir]: 1.3; for `Nc1nc2c(ncn2COCCO)c(=O)[nH]1` [Aciclovir]: 2.34; for `Cl.OC(CCN1CCCCC1)(c1ccccc1)C1CCCCC1` (racemic) [DL-trihexyphenidyl hydrochloride]: 1.67.
Under `CCCC(CCC)C(=O)[O-].[Na+]` [Valproic acid sodium salt] stands 1.11; under `C[C@@H]1O[C@]2(CS1)CN1CCC2CC1.C[C@@H]1O[C@]2(CS1)CN1CCC2CC1.Cl.Cl.O` [Cevimeline hydrochloride hemihydrate], 0.884.
Turning to `Nc1ncnc2c1ncn2[C@@H]1O[C@H](CO)[C@@H](O)[C@H]1OP(=O)(O)O` [Adenosine-2'-monophosphate], the bioluminescence is 1.31.
The same measure for `O=c1cc(O)c(Cl)c[nH]1` [Gimeracil]: 0.79; for `CCCN(CCc1cccs1)[C@H]1CCc2c(O)cccc2C1` [Rotigotine]: 0.925; for `CCOC(=O)N1CC\C(CC1)=C1\c2ccc(Cl)cc2CCc2cccnc12` [Loratadine]: 0.684.
`Nc1nc(NC2CC2)c2ncn([C@H]3C=C[C@@H](CO)C3)c2n1` [Abacavir]: the bioluminescence is 1.2.
Under `CO/N=C(\C(=O)N[C@@H]1C(=O)N2C(C(=O)[O-])=C(COC(C)=O)CS[C@H]12)c1csc(N)n1.[Na+]` [Cefotaxime sodium] stands 0.745; under `CC[C@H](C)C(=O)O[C@H]1C[C@@H](C)C=C2C=C[C@H](C)[C@H](CC[C@@H]3C[C@@H](O)CC(=O)O3)[C@H]21` [Lovastatin], 1.33.
Under `CCCN(CCC)CCc1cccc2c1CC(=O)N2.Cl` [Ropinirole hydrochloride] stands 1.27; under `O=C(O)c1cccnc1` [Niacin], 0.772.
On to `C#Cc1cccc(Nc2ncnc3cc(OCCOC)c(OCCOC)cc23)c1` [Erlotinib], for which the bioluminescence was 0.504.
The same measure for `CO[C@@H]1[C@H](N(C)C(=O)c2ccccc2)C[C@H]2O[C@]1(C)n1c3ccccc3c3c4c(c5c6ccccc6n2c5c31)C(=O)NC4` [Midostaurin]: 0.527; for `CC/C(=C(/CC)c1ccc(O)cc1)c1ccc(O)cc1` [Diethylstilbestrol]: 1.01.
Under `Cc1cnc(NC(=O)C2=C(O)c3ccccc3S(=O)(=O)N2C)s1` [Meloxicam] stands 0.756.
For `Cc1ccnc2c1NC(=O)c1cccnc1N2C1CC1` [Nevirapine], the bioluminescence was 2.15.
The same measure for `CN[C@H](CC(C)C)C(=O)N[C@H]1C(=O)N[C@@H](CC(N)=O)C(=O)N[C@H]2C(=O)N[C@H]3C(=O)N[C@H](C(=O)N[C@H](C(=O)O)c4cc(O)cc(O)c4-c4cc3ccc4O)[C@H](O)c3ccc(c(Cl)c3)Oc3cc2cc(c3O[C@@H]2O[C@H](CO)[C@@H](O)[C@H](O)[C@H]2O[C@H]2C[C@](C)(N)[C@H](O)[C@H](C)O2)Oc2ccc(cc2Cl)[C@H]1O` [Vancomycin]: 1.48.
Under `Cl.NC12CC3CC(CC(C3)C1)C2` [Amantadine hydrochloride] stands 0.852.
On to `COC(c1ccccc1)(c1ccccc1)[C@H](Oc1nc(C)cc(C)n1)C(=O)O` [Ambrisentan], for which the bioluminescence stood at 0.999.
Consider `CN(C)CCCN1c2ccccc2CCc2ccccc21.Cl` [Imipramine hydrochloride], for which the bioluminescence is 0.921.
The same measure for `COc1ccc2c(c1)c(CC(=O)O)c(C)n2C(=O)c1ccc(Cl)cc1` [Indometacin]: 1.04.
